Screens from PubChem.
aSyn rescue: alpha-synuclein toxicity inhibition in yeast. Yeast expressing alpha-synuclein, growth rescue, BacTiter-Glo, 24 h. Potency, µM (doses to about 46.1 µM), without a hit: at the top dose growth rescue (activation), most hits filed as activators. 370,000 tested, 0.14% active. AID 652106; note: % of control where 0% means no effect; nearly all actives have a fitted effect of over 65% in size
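Screening used galactose-induced yeast with toxic alpha-synuclein levels, exposed to compound for 24 hr at 30 deg C. Cell growth, read with BacTiter-Glo luminescence, gave the measured signal.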
Mito fusion act: inhibitors of mitochondrial division or activators of mitochondrial fusion; S. cerevisiae fusion-defective mutant growth rescue, CellTiterGlo 48 h; Potency, µM (titrated, usually from 46.1 µM), inactives show at the highest dose growth rescue (activation), most hits filed as activators; 320,000 tested, 0.23% active; AID 485298; note: % of control where 0% means no effect; nearly all actives have a fitted effect of over 45% in size
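S. cerevisiae fusion-defective temperature-sensitive mutants (e.g. fzo1-1, mgm1-5) grown 48 h at 37C in YPEG (ethanol/glycerol non-fermentable) medium with 23 nl compound per well; growth rescue read as CellTiterGlo luminescence.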
A-T KAP1 phos: potential ataxia-telangiectasia treatment; AID 485349; Potency, µM (doses to about 57.5 µM), without a hit: at the highest dose activation, usual class: activators; F2112 A-T fibroblasts, KAP-1 phosphorylation AlphaLISA; neocarzinostatin DNA damage 30 min before lysis; 320,000 tested, 0.19% active; note: % of control where 0% means no effect; nearly all actives have a fitted effect of over 45% in size
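hTERT-immortalized A-T patient fibroblasts (F2112), 500 cells/well in OPTI-MEM, 1% FBS, got compounds for 60 min, then NCS for 30 min at 37C. Lysates were then assayed for phospho-KAP-1 by AlphaLISA (anti-pKAP1 donor, anti-KAP1 acceptor beads), 6 hr at 25C.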
Glioma ERSR ind: ER stress response induction in glioma; U87-MG GRP78 promoter luciferase reporter, 16 h; Potency, µM, without a hit: at the highest dose activation, usual class: activators; 420,000 tested, 0.02% active; note: series mostly up to about 76 µM; % of control where 0% means no effect; nearly all actives have a fitted effect of over 35% in size
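ERSR induction read as luciferase luminescence (Bright-Glo, 10 min at room temperature) in stably transfected human U87-MG glioma cells exposed to compounds for 16 h, using GRP78 as sensor.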
TDP43 rescue: inhibitors of TDP-43 toxicity in yeast. TDP-43 expressing yeast growth rescue, BacTiter-Glo, 24 h. Potency, µM (series often up to 46.1 µM), for the others: top-dose growth rescue (activation), most hits filed as activators. 410,000 tested, 1.8% active; note: % of control where 0% means no effect; nearly all actives have a fitted effect of over 50% in size
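Growth rescue of TDP-43-toxic yeast measured as ATP luminescence (BacTiter-Glo). Cells grown to mid-log in raffinose, induced in galactose at OD600=0.02, exposed to compound 24 hr at 30 deg C.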
Abeta rescue: restores growth of yeast expressing A-beta42 peptide | 410,000 tested, 0.063% active | AID 1347071 | Potency, µM (titrated, usually from 46.1 µM), usual class: activators | yeast expressing A-beta42, growth rescue, OD600, 48 h; response scale: 0% DMSO, 100% iron-clioquinol control; note: nearly all actives have a fitted effect of over 55% in size
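Yeast growth medium received pinned compounds, then yeast cells expressing toxic A-beta were added; plates incubated at 30 C for 48 hr. Growth read as absorbance at 600 nm, normalized to DMSO and equimolar FeCl3 plus clioquinol controls.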
The depositor's hits bear a star; i = inactive; ? = inconclusive; . = no result given; [ ] = remark or other dose. The list is not random: actives were taken first. Their share in the collection is about 2.1%. Calls come from the whole dose curve; as a rule, active = well fitted curve in the direction sought with a large enough effect; inconclusive = small, poorly fitted or top-dose-only effect, or another doubt; inactive = no such curve, though single readings can be large; an effect the other way counts as inactive or inconclusive. Potency is the fitted concentration of half-maximal effect.

SMILES | aSyn rescue | Mito fusion act | A-T KAP1 phos | Glioma ERSR ind | TDP43 rescue | Abeta rescue
CC(=O)c1ccc(N2CCN(C(=O)Nc3ccc(Cl)cc3)CC2)cc1 | 5% | -7% | -2% | -1% | 14% | i
O=C1Nc2c(c(=O)[nH]c(=O)n2-c2ccccc2)C1(NS(=O)(=O)c1ccc(Cl)cc1)C(F)(F)F (stereo unspecified) | . | . | . | -2% | -1% | i
CC1CCCCN1C(=O)c1cccc(NC2=C(Cl)C(=O)N(Cc3ccccc3)C2=O)c1 (stereo unspecified) | 16% | ? | -5% | -9% | 18µM* | i
Cc1ccc(/C(N)=N/OC(=O)c2ccc3ccccc3c2)cc1 | -44% | 4% | 5% | 14% | 1.3µM* | i
Cc1nn(-c2ccccc2)c(Cl)c1CN(C(=O)CCl)c1ccc(Cl)cc1 | -35% | -1% | 11% | -14% | 20µM* | i
N/C(=N\OC(=O)N1c2ccccc2Sc2ccccc21)c1ccccc1 | -73% | -22% | 1% | -1% | 3.5µM* | i
COc1ccc(-c2sc3cc4c(cc3c2C#Cc2cncn2C)OCO4)cc1 | -2% | . | 4% | 0% | 26% | i
Cc1csc2nc(COc3cccc(NC(=O)c4ccccc4F)c3)cc(=O)n12 | . | . | . | 0% | -1% | i
COc1ccc(Cl)cc1NC(=O)COC(=O)c1c(-c2ccccc2)noc1C | 18% | -5% | -2% | -1% | 13µM* | ?
C=C(C)CC(c1ccccc1)N(C(C)=O)c1ccco1 (stereo unspecified) | -1% | 0% | 0% | 0% | 1% | i
COc1ccc2c(c1)CC/C(=C/c1ccccn1)C2=O | 4% | -5% | -11% | -1% | ? | i
COc1ccccc1OCCOc1ccc(/C=C2/C(=N)N3OC(C)=CC3=NC2=O)cc1OC | 1% | 2% | -1% | -2% | 0% | i
CC1(Cc2ccc(Cl)cc2)C(=O)Nc2c(Cl)ccc(Cl)c21 (stereo unspecified) | ? | . | . | 0% | -26% | i
Cc1ccc(NC(=O)COC(=O)c2cc(=O)c3ccccc3o2)cc1F | -13% | -9% | 1% | 0% | 11% | i
CO[C@H]1[C@H](NC(=O)c2cccc(F)c2)c2ccccc2C12CCN(Cc1ccco1)CC2 | . | . | . | -5% | . | .
CCOC(=O)c1ccc(NC(=S)N2CCSC2c2ccc(Cl)cc2)cc1 (stereo unspecified) | 14% | ? | 7% | ? | 16µM* | i
O=C(Cc1ccc(Cl)cc1)N1CCN(c2ccc(F)cc2)CC1 | 21% | ? | 32% | 0% | 26% | i
COc1cccc(C(=O)N2CCCCC2CCN2CCCCC2)c1 (stereo unspecified) | . | . | . | -1% | -1% | i
COc1ccc(C2CC(O)(c3ccccc3)Oc3cc(OC)ccc32)cc1 (stereo unspecified) | ? | ? | -45% | -3% | 20µM* | i
O=C(O)Cn1cc(C(=O)c2ccco2)c2ccccc21 | 0% | 4% | -3% | -4% | 2% | i
CCC(C)(C)NC(=O)C(c1ccccc1F)N(Cc1ccco1)C(=O)Cn1nnc2ccccc21 (stereo unspecified) | -5% | 10µM* | 6% | -4% | -17% | i
CCOc1ccc(N2C(=O)CC(Sc3n[nH]c(-c4ccccc4)n3)C2=O)cc1 (stereo unspecified) | -54% | -7% | 7%[11.5 µM] | 3% | 3.5µM* | i
O=C(CCCN1C(=O)/C(=C/c2ccccc2Cl)SC1=S)Nc1ccccn1 | 14% | 1% | -5% | -12% | 6% | i
O=C(O)CCCN1C(=O)/C(=C/C=C/c2ccco2)SC1=S | 18% | -5% | 4µM* | -15% | -8% | i
N#Cc1ccc(CC(C(=O)O)N2Cc3ccccc3C2=O)cc1 (stereo unspecified) | -1% | 9% | 7% | -2% | -5% | i
SMILES | aSyn rescue | Mito fusion act | A-T KAP1 phos | Glioma ERSR ind | TDP43 rescue | Abeta rescue
COc1ccc2c(c1)CCc1cnc(-n3ncc(C(=O)NCC(C)(C)CN(C)C)c3C)nc1-2 | . | . | . | 2% | . | .
CC(C)c1ccc(C(=O)CSc2n[nH]c(-c3ccncc3)n2)cc1 | 15% | 2% | . | 6% | 35µM* | i
O=C(NCCc1csc(-c2ccccc2)n1)c1ccc(Br)o1 | 6% | 20% | 16% | -2% | 22µM* | i
Cc1ccc(C)c(C(=O)COC(=O)c2n[nH]c3ccccc23)c1 | ? | . | 33% | 1% | 20µM* | i
O=c1[nH][nH]c2c1[C@H](c1ccccc1)O[C@H](C1CCCCC1)C2 | 5% | . | . | . | 35µM* | i
FC(F)Oc1ccc(-n2cc(-c3ccccc3)[n+]3c2CCCCC3)cc1 | -2% | 2% | 14µM* | -4% | -20% | i
CCOc1ccc2nc(SC3CC(=O)N(c4ccccc4)C3=O)sc2c1 (stereo unspecified) | -12% | -8% | 5% | -16% | -6% | i
Cc1ccc(C(C)NC(=S)NCc2ccc(F)cc2)c(C)c1 (stereo unspecified) | 3% | -1% | 23% | -5% | ? | ?
COc1ccc(-c2csc(Nc3ccc(C)cn3)n2)cc1OC | -13% | 3% | 0% | 5% | 0% | ?
Cc1ccc(-c2cc(C(=O)N3CCCC3)c3ccccc3n2)s1 | -11% | -4% | 20µM* | 4% | 13% | i
O=P(O)(O)OC[C@@H](O)CO | . | . | . | -4% | . | .
COc1ccc(C)cc1NC(=O)COCc1cc(-c2ccc(F)cc2)on1 | . | . | . | -4% | 35µM* | i
COCc1c(C(=O)N2CCCCCC2)cnn1-c1nccc(-c2cccs2)n1 | . | . | . | -3% | . | .
O=C(CNC(=O)c1ccccc1Cl)N/N=C/c1ccc2c(c1)OCO2 | -7% | -5% | 0% | 2% | -2% | i
Cc1ccc(Cn2c(C)c3cnn(CC(=O)NCCc4ccc(Cl)cc4)c(=O)c3c2C)cc1 | . | . | . | -2% | 6% | i
OCCCc1cn(-c2ccccc2)c2ccccc12 | 24% | 17% | -4% | 7% | 13µM* | i
COc1ccc(C(C)N(C)Cc2nc(N3CCN(C(=O)c4ccco4)CC3)c3ccccc3n2)cc1 (stereo unspecified) | . | . | . | 0% | . | .
CCOc1ccc(C(=O)Cn2c(=O)n3nc(CCn4nc(C)cc4C)nc3c3cc(OC)c(OC)cc32)cc1 | . | . | . | -1% | 1% | i
COc1cccc(C(C)(O)c2nc(-c3ccccc3C)cs2)c1 (stereo unspecified) | 2% | . | . | -5% | 15% | i
